Results as given in PubChem BioAssay AID1159580 (chemical genetic matrix, 2015).
Values joined by “and” are separate entries in the source; they are usually repeats but may differ in a detail not shown here. Equal entries are not always repeated. The whole screen tested about 5,500 compounds, of which about 2,000 (36%) were called active. Another 18% or so got no clear call; they are omitted. No stated cut-off is given here; in the data, active means normalized growth mostly below about 0.91 (no sharp cut-off); inconclusive means no clear call, values can overlap the other calls; inactive means mostly above about 0.92. Some of the results follow.

Assay: chemical genetic growth profiling, strain panel (AID 1159580);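 further: tested at 20 µM; growth read once vehicle control cultures reached saturation at 30 °C; 1 = growth at the plate median or of vehicle wells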
Settings: growth OD

Measured: normalized growth

O=C(O)c1cc(=O)c2c(Cl)cc(Cl)cc2[nH]1
inactive: S. cerevisiae deletion strains, locus YJL187C, strain SWE1, stronger effect = lower value 1.02 | S. cerevisiae deletion strains, locus YJR043C, strain POL32, stronger effect = lower value 1 | S. cerevisiae deletion strains, locus YJR075W, strain HOC1, stronger effect = lower value 0.985 | S. cerevisiae deletion strains, locus YKL009W, strain mrt4, stronger effect = lower value 1 | S. cerevisiae deletion strains, locus YKL068W, stronger effect = lower value 1 | S. cerevisiae deletion strains, locus YKL085W, strain MDH1 (second series), stronger effect = lower value 1.01 | S. cerevisiae deletion strains, locus YKL085W, strain MDH1, stronger effect = lower value 1.01 | S. cerevisiae deletion strains, locus YKL160W, strain elf1, stronger effect = lower value 1.01 | S. cerevisiae deletion strains, locus YKL190W, strain CNB1, stronger effect = lower value 1 | S. cerevisiae deletion strains, locus YKR001C, strain vps1, stronger effect = lower value 1.05 | S. cerevisiae deletion strains, locus YKR026C, strain gcn3, stronger effect = lower value 1.02 | S. cerevisiae deletion strains, locus YKR091W, strain srl3, stronger effect = lower value 1.01 | S. cerevisiae deletion strains, locus YLL001W, strain dnm1, stronger effect = lower value 1.03 | S. cerevisiae deletion strains, locus YLL026W, stronger effect = lower value 1.01 | S. cerevisiae deletion strains, locus YLL041C, strain sdh2, stronger effect = lower value 1.01 | S. cerevisiae deletion strains, locus YLR027C, strain aat2, stronger effect = lower value 1.01 | S. cerevisiae deletion strains, locus YLR039C, strain RIC1, stronger effect = lower value 1.04 | S. cerevisiae deletion strains, locus YLR058C, strain SHM2, stronger effect = lower value 1.01 | S. cerevisiae deletion strains, locus YLR102C, strain apc9, stronger effect = lower value 1.01 | S. cerevisiae deletion strains, locus YLR221C, strain rsa3, stronger effect = lower value 1.02 | S. cerevisiae deletion strains, locus YLR258W, strain gsy2, stronger effect = lower value 1.02 | S. cerevisiae deletion strains, locus YLR262C, strain YPT6 (second series), stronger effect = lower value 1.01 | S. cerevisiae deletion strains, locus YLR262C, strain YPT6, stronger effect = lower value 1.03 | S. cerevisiae deletion strains, locus YLR268W, strain sec22, stronger effect = lower value 1.03 | S. cerevisiae deletion strains, locus YLR320W, strain mms22, stronger effect = lower value 1.03 | S. cerevisiae deletion strains, locus YLR330W, strain CHS5, stronger effect = lower value 1.01 | S. cerevisiae deletion strains, locus YLR342W, strain FKS1 (second series), stronger effect = lower value 1.02 | S. cerevisiae deletion strains, locus YLR342W, strain FKS1, stronger effect = lower value 1.02 | S. cerevisiae deletion strains, locus YLR357W, strain rsc2, stronger effect = lower value 1 | S. cerevisiae deletion strains, locus YLR370C, strain arc18, stronger effect = lower value 1.02 | S. cerevisiae deletion strains, locus YLR371W, strain rom2, stronger effect = lower value 1 | S. cerevisiae deletion strains, locus YLR384C, strain iki3, stronger effect = lower value 1.01 | S. cerevisiae deletion strains, locus YLR418C, strain cdc73, stronger effect = lower value 1.05 | S. cerevisiae deletion strains, locus YML016C, strain PPZ1, stronger effect = lower value 1.01 | S. cerevisiae deletion strains, locus YML032C, strain rad52, stronger effect = lower value 1.01 | S. cerevisiae deletion strains, locus YML120C, strain ndi1, stronger effect = lower value 1.02 | S. cerevisiae deletion strains, locus YML124C, strain tub3, stronger effect = lower value 1.01 | S. cerevisiae deletion strains, locus YMR058W, strain fet3, stronger effect = lower value 1.01 | S. cerevisiae deletion strains, locus YMR078C, strain ctf18, stronger effect = lower value 1.03 | S. cerevisiae deletion strains, locus YMR125W, strain sto1, stronger effect = lower value 1 | S. cerevisiae deletion strains, locus YMR129W, stronger effect = lower value 1.01 | S. cerevisiae deletion strains, locus YMR205C, strain PFK2, stronger effect = lower value 1.01 | S. cerevisiae deletion strains, locus YMR223W, strain ubp8, stronger effect = lower value 1.03 | S. cerevisiae deletion strains, locus YMR231W, strain pep5, stronger effect = lower value 1.01 | S. cerevisiae deletion strains, locus YMR263W, strain SAP30, stronger effect = lower value 1 | S. cerevisiae deletion strains, locus YMR307W, strain GAS1, stronger effect = lower value 1.04 | S. cerevisiae deletion strains, locus YNL067W, strain RPL9B, stronger effect = lower value 0.997 | S. cerevisiae deletion strains, locus YNL071W, strain lat1, stronger effect = lower value 1.02 | S. cerevisiae deletion strains, locus YNL153C, strain GIM3, stronger effect = lower value 1 | S. cerevisiae deletion strains, locus YNL175C, strain NOP13, stronger effect = lower value 0.996 | S. cerevisiae deletion strains, locus YNL197C, strain WHI3, stronger effect = lower value 1.01 | S. cerevisiae deletion strains, locus YNL209W, strain ssb2, stronger effect = lower value 1 | S. cerevisiae deletion strains, locus YNL224C, strain SQS1, stronger effect = lower value 0.995 | S. cerevisiae deletion strains, locus YNL233W, strain BNI4, stronger effect = lower value 1 | S. cerevisiae deletion strains, locus YNL248C, strain rpa49, stronger effect = lower value 1.01 | S. cerevisiae deletion strains, locus YNL250W, strain rad50, stronger effect = lower value 1.03 | S. cerevisiae deletion strains, locus YNL271C, strain bni1, stronger effect = lower value 1.02 | S. cerevisiae deletion strains, locus YNL298W, strain CLA4, stronger effect = lower value 1.01 | S. cerevisiae deletion strains, locus YNL307C, strain MCK1, stronger effect = lower value 1.02 | S. cerevisiae deletion strains, locus YNL322C, strain KRE1 (second series), stronger effect = lower value 1.02 | S. cerevisiae deletion strains, locus YNL322C, strain KRE1, stronger effect = lower value 0.993 and 1 | S. cerevisiae deletion strains, locus YNR049C, strain mso1, stronger effect = lower value 1.01 | S. cerevisiae deletion strains, locus YNR052C, strain pop2, stronger effect = lower value 1.02 | S. cerevisiae deletion strains, locus YOL006C, strain TOP1, stronger effect = lower value 0.999 | S. cerevisiae deletion strains, locus YOL012C, strain htz1 1.91 | S. cerevisiae deletion strains, locus YOL147C, strain pex11, stronger effect = lower value 1.02 | S. cerevisiae deletion strains, locus YOR001W, strain rrp6, stronger effect = lower value 1.01 | S. cerevisiae deletion strains, locus YOR061W, strain CKA2, stronger effect = lower value 1.02 | S. cerevisiae deletion strains, locus YOR069W, strain VPS5, stronger effect = lower value 1.01 | S. cerevisiae deletion strains, locus YOR070C, strain gyp1, stronger effect = lower value 1.01 | S. cerevisiae deletion strains, locus YOR080W, strain dia2, stronger effect = lower value 1.02 | S. cerevisiae deletion strains, locus YOR083W, strain WHI5 (second series), stronger effect = lower value 0.994 | S. cerevisiae deletion strains, locus YOR083W, strain WHI5, stronger effect = lower value 1.02 | S. cerevisiae deletion strains, locus YOR106W, strain vam3, stronger effect = lower value 1.01 | S. cerevisiae deletion strains, locus YOR136W, strain idh2, stronger effect = lower value 1.02 | S. cerevisiae deletion strains, locus YOR144C, strain elg1, stronger effect = lower value 1.01 | S. cerevisiae deletion strains, locus YOR184W, strain ser1, stronger effect = lower value 1.02 | S. cerevisiae deletion strains, locus YOR265W, strain rbl2, stronger effect = lower value 1.01 | S. cerevisiae deletion strains, locus YOR270C, strain vph1, stronger effect = lower value 1.03 | S. cerevisiae deletion strains, locus YOR290C, strain snf2, stronger effect = lower value 0.991 | S. cerevisiae deletion strains, locus YOR316C, strain cot1, stronger effect = lower value 1.01 | S. cerevisiae deletion strains, locus YPL051W, strain arl3, stronger effect = lower value 1.01 | S. cerevisiae deletion strains, locus YPL055C, strain LGE1, stronger effect = lower value 0.992 | S. cerevisiae deletion strains, locus YPL078C, strain atp4, stronger effect = lower value 1.01 | S. cerevisiae deletion strains, locus YPL106C, strain sse1, stronger effect = lower value 0.999 | S. cerevisiae deletion strains, locus YPL240C, strain hsp82, stronger effect = lower value 1.02 | S. cerevisiae deletion strains, locus YPL241C, strain CIN2, stronger effect = lower value 1 | S. cerevisiae deletion strains, locus YPR119W, strain clb2, stronger effect = lower value 1.01 | S. cerevisiae deletion strains, locus YPR141C, strain kar3, stronger effect = lower value 1.01 | S. cerevisiae deletion strains, locus YPR163C, strain tif3, stronger effect = lower value 1.02 | S. cerevisiae deletion strains, locus YPR167C, strain met16, stronger effect = lower value 1.02 | S. cerevisiae deletion strains, strain wtn01, stronger effect = lower value 1.02 | S. cerevisiae strains, strain wild type, stronger effect = lower value 1
